Assay results reported in PubChem BioAssay AID1063 (University of Pittsburgh Molecular Library Screening Center, 2008).
In all, about 200,000 compounds went through this assay and about 18,000 (9%) were called active. Cut-off read from the data, not from the text of the source: active = inhibition above about 50%; inactive = the rest. Many of the other results were omitted from the sample, so actives are more common in it than they were.

Experiment: Leishmania major promastigote growth inhibition, primary screen (AID 1063);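 note: promastigotes grown with compound for 44 hours at 28 °C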
Details: Leishmania major promastigotes, resazurin fluorescence viability; at 10 µM; stronger effect = higher value

Structure (SMILES) | inhibition
O=C(Cc1ccccc1Cl)N1CCN(c2ccccn2)CC1 | -2.27% (inactive)
COc1cccc(N(C(=O)C2COc3ccccc3O2)C(C(=O)NC2CCCCC2)c2ccc(O)cc2)c1 (stereo unspecified) | 98.3% (active)
O=C(NCc1ccccc1)C1=C[C@@H](C2CCCCC2)C[C@@H](OCc2ccc(CO)cc2)O1 | 50.2% (active)
CCOC(=O)Cc1ncccc1C(=O)Nc1ccc(OC)cc1 | -2.87% (inactive)
Cc1ccc2c(c1)C1CN(C)CCC1N2C(=S)Nc1ccc(OC(F)F)cc1 (stereo unspecified) | 34.5% (inactive)
COc1ccc(CC(=O)Nc2cc(S(=O)(=O)N3CCCCC3)ccc2N2CCN(C)CC2)cc1 | 47% (inactive)
O=C(Nc1ccc(N2CCOCC2)cc1)c1ccc(-c2ccccc2[N+](=O)[O-])o1 | 7.53% (inactive)
COC(=O)CNC(=O)c1ccccc1[N+](=O)[O-] | -1.1% (inactive)
CCS(=O)(=O)Nc1ccc(C2=NN(C(C)=O)C(c3cccs3)C2)cc1 (stereo unspecified) | 0.67% (inactive)
COc1ccc(C=Nc2cccc3ncccc23)cc1 | -0.39% (inactive)
Nc1cccc(-c2cc(-c3ccccc3)nc(-c3cccc(N)c3)n2)c1 | 64% (active)
Cc1cccc(Nc2ccccc2C(=O)NCc2ccco2)c1C | 38.2% (inactive)
Cc1c(Br)cc(C(=O)N2CCCCCC2)c(C)c1C | 79% (active)
Cc1ccc(OCC(=O)Nc2ccc(S(=O)(=O)Nc3ccccn3)cc2)cc1 | -4.12% (inactive)
COC(=O)c1cc(NC(=O)c2cccnc2)ccc1N1CCOCC1 | -4.83% (inactive)
CCOC(=O)CSC1=N/C(=C/c2ccc(-n3cncn3)cc2)C(=O)N1C(C)=O | 8.27% (inactive)
COc1ccc(NC(=O)Nc2ccc3nc(C)c(C)nc3c2)cc1 | 6.7% (inactive)
CC1CCCC(C)N1/N=C/c1ccccc1OC(F)F (stereo unspecified) | -3.94% (inactive)
CCOc1ccc(Br)cc1S(=O)(=O)N1CCC(C(=O)O)CC1 | -5.93% (inactive)
CCc1ccc(CN2C(=O)c3ccccc3C2C(=O)NCC2CCCO2)cc1 (stereo unspecified) | 5.61% (inactive)
COC(=O)c1ccc(NC(=O)c2ccco2)cc1 | -5.73% (inactive)

Structure (SMILES) | inhibition
CCCC(C(=O)NCc1ccco1)N(C(=O)CNS(=O)(=O)c1ccccc1)C1CCCC1 (stereo unspecified) | 60% (active)
S=c1[nH]nc(-c2cccs2)n1/N=C/c1cccs1 | -14.7% (inactive)
CCCNC(=O)c1ccccc1NC(=O)CSCc1ccc(OC)cc1 | 9.43% (inactive)
CC(=O)NC(Cc1ccccc1)C(=O)NC1CCN(c2ncccc2[N+](=O)[O-])CC1 (stereo unspecified) | 57.3% (active)
Oc1ccc(N2CCN(C(=S)NCc3ccccc3)CC2)cc1 | 53.4% (active)
Cc1ccccc1NC(=O)NC1(C(=O)N2CCCC2)CCCCC1 | -6.94% (inactive)
CC(C)(C)C(=O)Nc1ccc(C(=O)N/N=C/c2ccccc2OC(=O)c2ccc(Cl)cc2Cl)cc1 | 40.8% (inactive)
C=CCOCCN(C)C1=NS(=O)(=O)c2ccccc21 | -5.84% (inactive)
CC(C)c1nc(CNC(=O)CC2C(=O)NCCN2Cc2ccoc2)cs1 (stereo unspecified) | -2.52% (inactive)
COc1ccc(N2C(=O)C(Cc3ccccc3)NC2=S)cc1 (stereo unspecified) | -0.72% (inactive)
COc1ccc(Cl)cc1NC(=O)NC(C)C(C)(C)C (stereo unspecified) | 16.3% (inactive)
Cc1cc(C)nc(N2CCC(C(=O)Nc3ccc4c(c3)OCCO4)CC2)n1 | -3.98% (inactive)
O=[N+]([O-])c1ccc(NCCCN2CCOCC2)c(Cl)c1 | 90.3% (active)
CNC(=S)NNC(=O)c1cccn(Cc2ccccc2)c1=O | -2.81% (inactive)
Cc1ccc(NC(=O)Cn2cccc2C2=NC(c3ccccc3)CO2)c(C)c1 (stereo unspecified) | 77.4% (active)
C[n+]1ccccc1C1CCCC/C1=N\Nc1ccc([N+](=O)[O-])cc1[N+](=O)[O-] (stereo unspecified) | -1.09% (inactive)
O=C(NC(=S)N1CCN(Cc2ccccc2)CC1)c1ccccc1 | 14.1% (inactive)
COc1ccc2cc(CCl)c(Cl)nc2c1 | 5.05% (inactive)
CCN(CCn1cccn1)Cc1cn[nH]c1-c1ccc(OC)cc1F | 2.85% (inactive)
COCCNC(=O)c1ccc(-n2c(SCc3cccnc3)nc3ccccc3c2=O)cc1 | -2.65% (inactive)
NS(=O)(=O)c1ccc(NC(=O)COC(=O)c2ccc(Cl)nc2)cc1 | -7.52% (inactive)

Structure (SMILES) | inhibition
Cc1cc(OCC(=O)NC2CCN(C)CC2)ccc1[N+](=O)[O-] | 55% (active)
CCNC(=O)CC1C(=O)N(c2ccc(F)cc2)C(=O)N1Cc1cccs1 (stereo unspecified) | -6.2% (inactive)
Cc1cc(C)cc(NC(=S)NCCCN2CCOCC2)c1 | 11.8% (inactive)
O=C(Cn1cc(/C=N/NC(=O)c2cccc(C(F)(F)F)c2)c2ccccc21)Nc1ccc(F)cc1 | 6.06% (inactive)
N#Cc1ccc(C(=O)Nc2cccc3cccnc23)c(F)c1 | -0.23% (inactive)
COCCNC(=O)/C(C#N)=C/c1cccc(OCc2ccccc2)c1 | 47% (inactive)
O=C(c1ccc(C(F)(F)F)cc1)C1CCCN(C(=O)c2csnn2)C1 (stereo unspecified) | -5.59% (inactive)
CC(=O)Nc1ccc(Nc2nc3c(S(=O)(=O)c4ccc(C)c(C)c4)nnn3c3ccccc23)cc1 | 3.4% (inactive)
Cc1cccc(N2CCN(C(=O)c3cnn4c(C(F)F)cc(-c5ccccc5)nc34)CC2)c1C | 90.6% (active)
CC(C)C(NC(=O)c1ccc(Cl)cc1)C(=O)O (stereo unspecified) | 27.4% (inactive)
COc1ccc(-c2nnc(SCC(=O)c3ccc4c(c3)OCCO4)o2)cc1 | -4.95% (inactive)
O=C1c2ccccc2NC(c2ccccc2O)N1NS(=O)(=O)c1ccccc1 (stereo unspecified) | 7.23% (inactive)
CCN(CC)CCNC(=O)c1sc2ncn(CC(=O)Nc3ccc(C)c(Cl)c3)c(=O)c2c1C | 87.1% (active)
O=C1N=C(N2CCOCC2)S/C1=C\C=C/c1ccccc1 | 7.77% (inactive)
CNC(=S)N/N=C/c1ccc(OCc2ccccc2)c(Br)c1 | 1.78% (inactive)
COc1ccc(-n2c(SCC(=O)NCc3cccs3)nnc2-c2ccoc2C)cc1 | 5.39% (inactive)
O=C(COc1ccc(S(=O)(=O)N2CCCCC2)cc1)NCc1ccccn1 | -4.35% (inactive)
O=C(c1snnc1-c1ccccc1)N1CCOCC1 | -3.05% (inactive)
CCN1C(=O)/C(=c2\s/c(=C3\Sc4ccccc4N3C)c(=O)n2C)N(C)C1=S | -4.84% (inactive)
